Consider six compounds from PubChem BioAssay (NCATS).

The target of test [1] is T1, Tyrosine-protein phosphatase non-receptor type substrate 1 (Homo sapiens) + Leukocyte surface antigen CD47 (Homo sapiens) (UniProt P78324+Q08722). Briefly: CD47-SIRPalpha protein protein interaction - Alpha assay qHTS validation (AID 1347059).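 Note: bead proximity luminescence from CD47 binding SIRPalpha after compound preincubation with SIRPalpha.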 Put shortly: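 Soluble extracellular domains: Avi-tag biotinylated SIRPalpha (25 nM) preincubated 30 min RT with compound, then 6His-CD47 (12.5 nM) 30 min; Ni-NTA acceptor and streptavidin donor beads (10 ug/mL) 30 min, AlphaScreen read. PBS pH 7.4, 0.05% IGEPAL.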
Background: In qHTS, concentration-response curves come from the screen itself.

The target in test [2] is Parathyroid hormone/parathyroid hormone-related peptide receptor (Homo sapiens) (UniProt Q03431). Briefly: qHTS for PTHR1 Agonists: Optimization Screen against the NCGC LOPAC library (AID 1347079).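 Note: GloSensor cAMP luminescence in HEK-293 GP2 cells expressing human PTHR1 with IBMX.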 Put shortly: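 Compounds were tested across a qHTS titration. PTHR1-expressing GP2 cells report cAMP rises via GloSensor luminescence after 1 hr compound exposure at 37C with IBMX present.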

Test [3] is described as follows: qHTS of pediatric cancer cell lines to identify multiple opportunities for drug repurposing: Primary screen for TC32 cells (AID 1347089). Note: nearly all actives have a fitted effect of over 60% in size. Note: potency is the fitted concentration of half-maximal effect. The method, boiled down: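 In the primary qHTS, MIPE compounds were tested at 11 concentrations (0.78 nM to 46 µM) and NPC compounds at 8 (0.59 nM to 46 µM) on TC32 cells for 48 h. CellTiter-Glo luminescence gave viability.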
The nature of test [4]: qHTS of pediatric cancer cell lines to identify multiple opportunities for drug repurposing: Primary screen for DAOY cells (AID 1347090). Note: nearly all actives have a fitted effect of over 55% in size. Note: potency is the fitted concentration of half-maximal effect. The method, boiled down:
(§1)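 Eight- or eleven-point concentration series, 48 h treatment at 37 degrees C in growth media; readout CellTiter-Glo luminescence. Potency and efficacy were taken from the concentration-response curves.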

Test [5] is described as follows: qHTS of pediatric cancer cell lines to identify multiple opportunities for drug repurposing: Primary screen for SK-N-MC cells (AID 1347093). Note: potency is the fitted concentration of half-maximal effect. Put shortly:
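Metabolically active cells were quantified by ATP-dependent luminescence (CellTiter-Glo, 15 min at room temperature) following 48 h treatment. Cells had been plated at 500-1,000 per well and settled for 5 h beforehand.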

Test [6] in a line: qHTS of pediatric cancer cell lines to identify multiple opportunities for drug repurposing: Primary screen for BT-37 cells (AID 1347094). Note: potency is the fitted concentration of half-maximal effect. Put shortly:
(§2)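 500-1,000 cells/well; 5 h pre-incubation 37 °C/5% CO2; compound pinned; 48 h; CellTiter-Glo, 15 min RT; luminescence. MIPE 11-pt from 0.78 nM, NPC 8-pt from 0.59 nM final. Bortezomib 2.3 µM final as positive control.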

A short description of test [7]: qHTS of pediatric cancer cell lines to identify multiple opportunities for drug repurposing: Primary screen for NB-EBc1 cells (AID 1347095). Note: potency is the fitted concentration of half-maximal effect. The method, boiled down:
as §2

A short description of test [8]: qHTS of pediatric cancer cell lines to identify multiple opportunities for drug repurposing: Primary screen for U-2 OS cells (AID 1347096). Note: nearly all actives have a fitted effect of over 50% in size. Put shortly:
(§3)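 Cells (500-1,000/well) in growth media were settled 5 h at 37 degrees C, then given compounds for 48 h. Viability was read as CellTiter-Glo luminescence. Primary runs used MIPE at 11 points (0.78 nM-46 µM) and NPC at 8 points (0.59 nM-46 µM); follow-ups used 11 points.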

Test [9] is described as follows: qHTS of pediatric cancer cell lines to identify multiple opportunities for drug repurposing: Primary screen for Saos-2 cells (AID 1347097). Note: nearly all actives have a fitted effect of over 40% in size. Note: potency is the fitted concentration of half-maximal effect. The method, boiled down: as §2
Test [10] is described as follows: qHTS of pediatric cancer cell lines to identify multiple opportunities for drug repurposing: Primary screen for SK-N-SH cells (AID 1347098). Note: nearly all actives have a fitted effect of over 65% in size. Note: potency is the fitted concentration of half-maximal effect. The method, boiled down: (§4)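 Cells (500-1,000/well) rested 5 h, then received compounds for 48 h; metabolically active cells were measured by CellTiter-Glo luminescence. Final concentrations spanned up to 46 µM (MIPE, 11-point) or 0.59 nM-46 µM (NPC, 8-point) in primary screens, 11-point in follow-ups.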

Test [11] is described as follows: qHTS of pediatric cancer cell lines to identify multiple opportunities for drug repurposing: Primary screen for NB1643 cells (AID 1347099). Note: nearly all actives have a fitted effect of over 50% in size. Note: potency is the fitted concentration of half-maximal effect. Put shortly: as §2
The nature of test [12]: qHTS of pediatric cancer cell lines to identify multiple opportunities for drug repurposing: Primary screen for LAN-5 cells (AID 1347100). Note: potency is the fitted concentration of half-maximal effect. The method, boiled down: as §3
A short description of test [13]: qHTS of pediatric cancer cell lines to identify multiple opportunities for drug repurposing: Primary screen for BT-12 cells (AID 1347101). Note: nearly all actives have a fitted effect of over 25% in size. Note: potency is the fitted concentration of half-maximal effect. The method, boiled down: as §4
Test [14] can be described thus: qHTS of pediatric cancer cell lines to identify multiple opportunities for drug repurposing: Primary screen for Rh18 cells (AID 1347102). Note: nearly all actives have a fitted effect of over 65% in size. Note: potency is the fitted concentration of half-maximal effect. The method, boiled down:
as §3

Test [15] in a line: qHTS of pediatric cancer cell lines to identify multiple opportunities for drug repurposing: Primary screen for OHS-50 cells (AID 1347103). Note: nearly all actives have a fitted effect of over 40% in size. Note: potency is the fitted concentration of half-maximal effect. Put shortly:
as §4

Test [16] in a line: qHTS of pediatric cancer cell lines to identify multiple opportunities for drug repurposing: Primary screen for RD cells (AID 1347104). Note: nearly all actives have a fitted effect of over 55% in size. Note: potency is the fitted concentration of half-maximal effect. The method, boiled down:
as §2

The target in test [17] is T1, Tyrosine-protein phosphatase non-receptor type substrate 1 (Homo sapiens) + Leukocyte surface antigen CD47 (Homo sapiens). As to the kind of experiment: CD47-SIRPalpha protein protein interaction - HTRF assay qHTS validation (AID 1347058; active = well fitted curve in the direction sought with a large enough effect in the signal ratio, not every such curve was filed as active; the % refers to the signal ratio; note: series mostly up to about 38 µM). Put shortly: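 TR-FRET read (Ch1/Ch2 ratio) of soluble extracellular CD47 and Avi-biotinylated SIRPalpha domains in PBS pH 7.4 with 0.05% IGEPAL; 7-point compound titration. Sequential 30 min room-temperature steps; non-biotinylated SIRPalpha as control inhibitor.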
Background: Time-resolved FRET reads energy transfer from a long-lived donor to a nearby acceptor.

The nature of test [18]: qHTS of pediatric cancer cell lines to identify multiple opportunities for drug repurposing: Primary screen for SJ-GBM2 cells (AID 1347091). Note: potency is the fitted concentration of half-maximal effect. The method, boiled down: as §1
Test [19] in a line: qHTS of pediatric cancer cell lines to identify multiple opportunities for drug repurposing: Primary screen for A673 cells (AID 1347092). Note: nearly all actives have a fitted effect of over 45% in size. Note: potency is the fitted concentration of half-maximal effect. Put shortly:
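48 h compound exposure, A673, 500-1,000 cells/well, 37 degrees C/5% CO2. MIPE: 11-point, 0.78 nM-46 µM; NPC: 8-point, 0.59 nM-46 µM (final). Readout CellTiter-Glo luminescence after 15 min RT.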

A short description of test [20]: qHTS of pediatric cancer cell lines to identify multiple opportunities for drug repurposing: Primary screen for MG 63 (6-TG R) cells (AID 1347105). Note: nearly all actives have a fitted effect of over 50% in size. Note: potency is the fitted concentration of half-maximal effect. The method, boiled down: as §2

Values joined by “and” are separate entries in the source; they are usually repeats but may differ in a detail not shown here. Equal entries are not always repeated. A number with no mark means an inactive call. Records with an inconclusive call do not appear. Active and inactive are the calls of the source. Unless noted, calls come from the whole dose curve; as a rule, active = well fitted curve in the direction sought with a large enough effect; inconclusive = small, poorly fitted or top-dose-only effect, or another doubt; inactive = no such curve, though single readings can be large; an effect the other way counts as inactive or inconclusive.

Sequence of Parathyroid hormone/parathyroid hormone-related peptide receptor (Homo sapiens) (Q03431 whole entry, looked up): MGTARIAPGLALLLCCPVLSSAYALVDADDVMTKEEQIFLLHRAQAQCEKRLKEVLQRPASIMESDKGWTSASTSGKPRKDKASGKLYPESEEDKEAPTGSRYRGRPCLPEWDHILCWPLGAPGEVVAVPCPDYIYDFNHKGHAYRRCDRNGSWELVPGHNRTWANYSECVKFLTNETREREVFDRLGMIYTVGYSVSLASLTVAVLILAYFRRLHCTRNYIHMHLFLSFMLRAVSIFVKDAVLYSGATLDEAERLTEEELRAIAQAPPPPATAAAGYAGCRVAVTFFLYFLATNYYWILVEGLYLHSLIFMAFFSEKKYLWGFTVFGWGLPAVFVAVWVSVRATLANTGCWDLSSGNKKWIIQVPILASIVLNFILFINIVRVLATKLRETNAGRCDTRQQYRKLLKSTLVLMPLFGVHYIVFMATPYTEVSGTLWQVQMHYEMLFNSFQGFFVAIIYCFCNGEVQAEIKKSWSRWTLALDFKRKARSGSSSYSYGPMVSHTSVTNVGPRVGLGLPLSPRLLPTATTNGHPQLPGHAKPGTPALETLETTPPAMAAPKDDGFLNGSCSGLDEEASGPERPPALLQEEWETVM
T1 sequence (P78324 whole entry, looked up, the tested form may be a part): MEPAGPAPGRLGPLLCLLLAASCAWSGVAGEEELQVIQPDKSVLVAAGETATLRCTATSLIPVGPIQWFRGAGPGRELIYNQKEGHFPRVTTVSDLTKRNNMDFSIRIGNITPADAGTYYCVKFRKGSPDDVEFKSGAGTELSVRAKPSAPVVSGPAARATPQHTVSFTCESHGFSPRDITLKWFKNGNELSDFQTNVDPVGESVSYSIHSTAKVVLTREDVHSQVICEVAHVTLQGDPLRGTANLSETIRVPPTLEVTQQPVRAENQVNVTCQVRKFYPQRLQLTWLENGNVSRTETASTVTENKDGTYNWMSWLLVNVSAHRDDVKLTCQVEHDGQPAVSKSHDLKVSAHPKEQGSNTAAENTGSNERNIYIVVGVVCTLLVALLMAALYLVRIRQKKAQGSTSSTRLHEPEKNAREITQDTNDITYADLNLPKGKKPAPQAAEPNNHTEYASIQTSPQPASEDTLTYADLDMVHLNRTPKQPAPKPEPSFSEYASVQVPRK
T1 sequence (Q08722 whole entry, looked up, the tested form may be a part): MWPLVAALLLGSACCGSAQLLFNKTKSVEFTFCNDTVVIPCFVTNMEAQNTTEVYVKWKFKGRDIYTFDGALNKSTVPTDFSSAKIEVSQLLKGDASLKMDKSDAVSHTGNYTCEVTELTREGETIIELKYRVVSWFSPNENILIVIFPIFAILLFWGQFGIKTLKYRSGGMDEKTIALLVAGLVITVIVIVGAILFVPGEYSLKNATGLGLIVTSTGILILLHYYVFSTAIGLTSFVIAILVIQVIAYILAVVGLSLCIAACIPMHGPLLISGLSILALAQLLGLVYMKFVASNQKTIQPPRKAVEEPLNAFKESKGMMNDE

As for `NC(=NCc1ccccc1)NC(=O)c1nc(Cl)c(N)nc1N`, the Potency entry in [1], in test [3], in [6], in test [7], in test [8] and in [9] was “inactive” in each case. Besides, the Potency result in test [10], in test [12], in test [13], in test [14] and in test [15] was “inactive” in each case. In addition, in [2], the result was inactive. Also, the Potency in [4] was 18.7 µM (active); in [5] it was 1.18 µM (active); in test [11] it was 9.35 µM (active); in [16] it was 26.4 µM (active).
`CCN(CC)C(=S)SSC(=S)N(CC)CC`: the outcome in [17] and in test [2] was inactive. In addition, in [1], the Potency entry is “inactive”. In addition, the Potency in [3] was 989 nM (active) and 4.19 µM (active); in [4] it was 11.8 nM (active) and 49.5 nM (active) and 133 nM (active); in test [18] it was 4.69 µM (active); in test [19], 11.8 nM (active) and 19.7 nM (active); in [5] it was 18.7 nM (active) and 49.5 nM (active) and 119 nM (active); in test [6], 24.3 nM (active) and 815 nM (active). For the same compound, the Potency in test [7] is 11.8 nM (active) and 31.3 µM (active); in test [9], 13.2 nM (active) and 62.4 nM (active) and 211 nM (active); in [10] it was 114 nM (active); in test [11], 83.3 nM (active) and 124 nM (active) and 668 nM (active); in [12] it was 23.5 nM (active) and 39.4 nM (active); in test [13], 15.3 nM (active) and 72.7 nM (active) and 174 nM (active). Also, the Potency in test [14] was 33.2 nM (active) and 70 nM (active) and 376 nM (active); in test [15], 43.2 nM (active); in test [16] it was 11.8 nM (active) and 35.1 nM (active) and 150 nM (active); in test [20] it was 37.2 nM (active).
For `CCOC(=O)C(C)Oc1cccc2c(=O)n(CC(=O)Nc3ccc4c(c3)OCCO4)ccc12` (stereo not given), the outcome in test [17] and in [2] was inactive. Moreover, the Potency entry in test [1], in test [3], in test [18], in test [6], in test [7] and in test [8] was “inactive” throughout. In addition, the Potency result in test [9], in test [10], in test [12], in test [13], in test [14] and in test [15] was “inactive” in each case. In test [16], the Potency result was “inactive”. In addition, the Potency in test [19] was 7.43 µM (active).
On to `Cc1cccc(-c2[nH]ncc2-c2ccc3ncccc3n2)n1`, for which, in test [17], the result was inactive. For the same compound, the Potency entry in test [1], in test [3], in test [4], in test [18], in test [5] and in test [8] was “inactive” throughout. The Potency result in test [9], in test [10], in test [11], in [12], in test [13] and in test [14] was “inactive” throughout. The Potency result in test [16] and in [20] was “inactive” each time.
As to `CC(C)c1ccc2c(c1)c(SC(C)(C)C)c(CC(C)(C)C(=O)O)n2Cc1ccc(Cl)cc1`, the outcome in test [17] and in [2] was inactive. For the same compound, the Potency result in test [1], in [3] and in test [8] was “inactive” throughout. In addition, the Potency in test [4] is 23.5 µM (active); in test [5], 8.33 µM (active); in [6] it was 27.3 µM (active); in test [9], 29.6 µM (active); in test [11], 16.6 µM (active).
As to `O=C(O)c1cccnc1Nc1cccc(C(F)(F)F)c1`, the result in [17] and in test [2] was inactive. Further, the Potency result in test [1], in test [3], in [4], in test [18], in test [19] and in [6] was “inactive” each time. In addition, the Potency entry in test [7], in test [8], in test [9], in [10], in test [11] and in test [12] was “inactive” each time. The Potency result in test [13], in test [14], in test [16] and in test [20] was “inactive” throughout. Further, the Potency in test [5] is 26.6 µM (active).
